39 sequences from the OligoGym collection can be followed below.
Also: reference of the scale not given here.

The first assay concerns the target FGF2. As to the kind of experiment: pooled miR-30 sensor sort-seq; sequence = guide strand. The note with it: shRNA.
On to TTTGATAGACACAACTCCTCTC, for which the sensor-assay potency score (higher = more potent) stood at 0.744. The sequence TCCATCTTCCTTCATAGCCAGG had a sensor-assay potency score (higher = more potent) of -1.98. Sequence AAAAAAGAAACACTCATCCGTA registered a sensor-assay potency score (higher = more potent) of 0.00256.

With ATAGACACAACTCCTCTCTCTT, the sensor-assay potency score (higher = more potent) was -0.298.

For the sequence TAACACATTTAGAAGCCAGTAA, the sensor-assay potency score (higher = more potent) is -0.0447.

TATACTTCTTCTTTCATGTGAA showed a sensor-assay potency score (higher = more potent) of 0.715.

The sequence TTCAGTGCCACATACCAACTGG displayed a sensor-assay potency score (higher = more potent) of -0.475. The sequence TAGAAGCCAGTAATCTTCCATC yielded a sensor-assay potency score (higher = more potent) of -0.587. In turn, TTCTAAAATATACTTCTTCTTT returned a sensor-assay potency score (higher = more potent) of -0.418.

TTGCAGTACAGCCGCTTGGGGT returned a sensor-assay potency score (higher = more potent) of -1.34. Still for that read-out and setting: the result for TGAGGGTCGCTCTTCTCCCGGA reads -0.455. The sequence TAGCTTTCTGCCCAGGTCCTGT had a sensor-assay potency score (higher = more potent) of -0.929. Still for that read-out and setting: the result for TATTAGATTCCAATCGTTCAAA reads -0.684. For TTAGAAGCCAGTAATCTTCCAT, the sensor-assay potency score (higher = more potent) came to 0.816.

Take AACGGTTAGCACACACTCCTTT: the sensor-assay potency score (higher = more potent) was found to be 0.1.

As for TAGTTATTAGATTCCAATCGTT, the sensor-assay potency score (higher = more potent) is -0.676. In the case of TTGGAAGAAAAAGTATAGCTTT, the sensor-assay potency score (higher = more potent) is 0.162. Still for that read-out and setting: in the case of TAGCTTGATGTGAGGGTCGCTC it was -0.132; in that of TGGTGTATTTCCTTGACCGGTA, -0.344; in that of TTTGGATCCAAGTTTATACTGC, -0.268. Same read-out and setting: the result for TTTGCAGTACAGCCGCTTGGGG reads -0.977; that for TAACGGTTAGCACACACTCCTT, -1.27.

Sequence TAGACACAACTCCTCTCTCTTC came in with a sensor-assay potency score (higher = more potent) of -0.65. In turn, TTGATAGACACAACTCCTCTCT showed a sensor-assay potency score (higher = more potent) of 0.382.

In the next assay the target is FGFR1. The description is as above. The conditions noted are these: shRNA.
In turn, TCTGTCACCAGGACATTCCTGG displayed a sensor-assay potency score (higher = more potent) of 0.104.

Turning to TGTCTTTTTATAGTAGTCGATG, the sensor-assay potency score (higher = more potent) is -1.03. For TTTGTGTTTTCTTCATAGCTAT, the sensor-assay potency score (higher = more potent) was -0.428. The sequence TGAACTTCACTGTCTTGGCAGC had a sensor-assay potency score (higher = more potent) of -0.906. Sequence TCATTCTCCACAATGCAGGTGT displayed a sensor-assay potency score (higher = more potent) of 0.557.

In turn, TTGAAGGTGGGTCTCTGTGAGG gave a sensor-assay potency score (higher = more potent) of -0.69.

Regarding TTGTAGACGATGACCGACCCCA, the sensor-assay potency score (higher = more potent) was -0.237.

TTGTCGGTGGTATTAACTCCAG showed a sensor-assay potency score (higher = more potent) of -1.38.

TTCTTTTCCATCTTTTCTGGGG registered a sensor-assay potency score (higher = more potent) of -0.274. As to TCTCGGTGTATGCACTTCTTGG, the sensor-assay potency score (higher = more potent) was -1.66. The same measure, in the same setting: in the case of TTACTGGGCTTGTCCATGCGGT it was -0.849. As for TTGAACTTCACTGTCTTGGCAG, the sensor-assay potency score (higher = more potent) amounted to 0.751. The same measure, in the same setting: the result for TTACACATGAACTCCACGTTGC reads 0.903; that for TTGTGCACAGCCATCTGGCTGT, -0.135; that for TTTTATAGTAGTCGATGTGGTG, -0.492.
